{"source": "PubChem BioAssay (NCATS)", "note": "Inconclusive results are not listed. Where a call stands in place of a potency, no number is given. The source made the active and inactive calls. Calls come from the whole dose curve; as a rule, active = well fitted cell-killing curve with a large enough effect; inconclusive = small, poorly fitted or top-dose-only effect, or effect the other way; inactive = flat fitted curve, though single readings scatter. Potency is the fitted concentration of half-maximal effect."}
{"assay": "qHTS for Inhibitors of ATXN expression: Validation of Cytotoxic Assay (AID 588349)", "conditions": "cytotoxicity counter-screen for ATXN expression inhibitors, cell viability; series mostly up to 57.1 µM", "how_it_was_run": "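Toxicity of test compounds toward HEK293 cells is scored from cellular ATP content measured by CellTiter Glo. Cells receive titrated doses and incubate 72 hr at 37 degrees C beforehand.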"}
{"smiles": "C[N+](C)(C)CC(=O)O", "Potency": "inactive"}
{"smiles": "CC1(C)CCC2=C(O1)c1ccccc1C(=O)C2=O", "Potency": "22.4 µM (active)"}
{"smiles": "CC(=O)O[C@]1(C(C)=O)CC[C@H]2[C@@H]3C=C(Cl)C4=CC(=O)[C@@H]5C[C@@H]5[C@]4(C)[C@H]3CC[C@@]21C", "Potency": "inactive"}
{"smiles": "CCn1cc(C(=O)O)c(=O)c2ccc(C)nc21", "Potency": "inactive"}
{"smiles": "CCCCCN(C)CCC(O)(P(=O)(O)O)P(=O)(O)O", "Potency": "inactive"}
{"smiles": "O=C(NCCN1CCOCC1)c1ccc(Cl)cc1", "Potency": "inactive"}
{"smiles": "CC1=C(/C=C/C(C)=C/C=C/C(C)=C/C(=O)Nc2ccc(O)cc2)C(C)(C)CCC1", "Potency": "31.6 µM (active)"}
{"smiles": "O=C(O)CCc1nc(-c2ccccc2)c(-c2ccccc2)o1", "Potency": "inactive"}
{"smiles": "COc1ccc(Cc2nccc3cc(OC)c(OC)cc23)cc1OC", "Potency": "inactive"}
